Compound activity as filed in PubChem.
This is a sample that favours compounds with a hit; in the whole collection about 1.6% have one here.
LMNA splice mod = qHTS Assay for Modulators of Lamin A Splicing. HeLa LMNA splicing GFP/RFP minigene ratio, 48 h. Potency, µM (series often up to 46.1 µM), hits mostly inhibitors. 200,000 compounds, 0.01% hits; active = well fitted inhibition curve with a large enough effect in the signal ratio, with a control signal flat, not every such curve was filed as active; inconclusive = small, poorly fitted or top-dose-only effect, or effect the other way, or a change in a side signal; the % refers to the signal ratio
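S3 HeLa stable clones carrying a lamin A-EGFP splicing minigene plus DsRed2 were seeded at 600 cells/well in Opti-MEM with 2% FBS, pin-dosed and incubated 48 h at 37°C. Acumen cytometry (488 nm) gave the GFP/RFP total-intensity ratio.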
NPSR antag = qHTS Assay for Antagonists of the Neuropeptide S Receptor: cAMP Signal Transduction | Q6W5P4 | CHO-NPSR cells, cAMP TR-FRET, antagonist mode | Potency, µM (top dose mostly 38.3 µM), actives largely listed as inhibitors | 220,000 compounds, 1% hits | AID 1461, 2008; also: nearly all actives have a fitted effect of over 50% in size
Target sequence (Q6W5P4 whole entry, looked up): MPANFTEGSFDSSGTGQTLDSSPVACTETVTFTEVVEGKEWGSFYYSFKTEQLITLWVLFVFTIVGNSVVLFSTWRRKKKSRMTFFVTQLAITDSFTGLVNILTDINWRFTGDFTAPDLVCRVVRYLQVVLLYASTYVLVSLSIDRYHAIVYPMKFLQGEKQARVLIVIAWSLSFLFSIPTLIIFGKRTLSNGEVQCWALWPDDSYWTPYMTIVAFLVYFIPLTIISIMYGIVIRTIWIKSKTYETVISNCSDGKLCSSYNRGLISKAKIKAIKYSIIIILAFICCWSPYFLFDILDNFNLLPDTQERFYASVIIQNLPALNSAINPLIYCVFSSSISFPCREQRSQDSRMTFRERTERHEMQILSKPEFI
IMPase inh = qHTS Assay for Identifying the Cell-Membrane Permeable IMPase Inhibitors | Inositol monophosphatase 1 (Rattus norvegicus), P97697 | CHO-M1 cells, IP1 accumulation, HTRF TR-FRET ratio | inhibition (IP1 accumulation), % at 46.1 µM | 120,000 tested, under 10 active; active = well fitted curve in the direction sought with a large enough effect in the signal ratio, not every such curve was filed as active; inconclusive = small, poorly fitted or top-dose-only effect, or a change in a side signal; inactive = no such curve, though single readings can be large or run the other way; the % refers to the signal ratio;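 also: cells stimulated with carbachol in lithium chloride buffer; higher means more IMPase inhibition seen as more IP1 and lower FRET ratio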
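Elevated IP1 in lysates lowers TR-FRET signal (665/620 ratio and 620 channel reported). Cells were CHO-M1, given carbachol (50 uM as added) plus 50mM LiCl, pH 7.4, 30 min, 37C; compounds titrated up to 46 uM; AC50 by Hill equation.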
IMPase Li cell = qHTS Assay for Identifying the Cell-Membrane Permeable IMPase Inhibitors: Potentiation with Lithium; 210,000 compounds, 0.35% hits; CHO-M1 cells, IP1 TR-FRET (IP-One), carbachol + lithium; Potency, µM (doses to about 59.4 µM), actives largely listed as inhibitors; AID 1457, 2008;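 also: IP1 builds up when IMPase is blocked and the TR-FRET signal falls; nearly all actives have a fitted effect of over 50% in size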
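Concentration–response in CHO-M1 cells, lithium-potentiated; 30 min at 37C. IP1 detected by competitive TR-FRET after 10 min lysis at RT. Hill-fitted AC50.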
HttQ103 aggreg = qHTS Multiplex Assay to Identify Dual Action Probes in a Cell Model of Huntington: Aggregate Formation (GFP); PC12 HttQ103-GFP aggregates, Acumen cytometry, 40 h; Potency, µM (highest dose often 46.1 µM), actives largely listed as inhibitors; 220,000 compounds, 1.1% hits; AID 1688, 2009; also: nearly all actives have a fitted effect of over 60% in size
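Compounds (qHTS titration) were added to PC12 cells expressing an ecdysone-driven HTT exon 1 Q103–GFP fusion after induction with 100 nM tebufenozide. Aggregate formation was measured as GFP objects in cell lysates.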
HTT cytoprotect = qHTS Multiplex Assay to Identify Dual Action Probes in a Cell Model of Huntington: Cytoprotection (ATP); PC12 HTT-Q103 induced, cytoprotection, ATP luminescence, 40 h; Potency, µM (series often up to 56.4 µM), most hits filed as activators; 230,000 compounds, 0.14% hits; also: nearly all actives have a fitted effect of over 45% in size
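ATP quantification (ATPlite) reports survival of PC12 cells in which tebufenozide, 100 nM final, switches on Htt exon 1 with 103 glutamines linked to GFP; compounds are titrated.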
Each line names hits and unclear results; the compound was inactive in the other large screens. Unless noted, calls follow the shape of the dose curve; as a rule, active = well fitted curve in the direction sought with a large enough effect; inconclusive = small, poorly fitted or top-dose-only effect, or another doubt; inactive = no such curve, though single readings can be large; an effect the other way counts as inactive or inconclusive.

Cc1ccc(-c2c3c(nc4sc(C(N)=O)c(N)c24)CCC3)cc1	HttQ103 aggreg 10µM
COc1ccc(C)cc1NC(=O)c1ccccc1NS(=O)(=O)c1ccc(Cl)s1	HttQ103 aggreg 4.47µM (no result: IMPase inh)
COC(=O)c1cc(=O)n(CCc2ccccc2)c(=Nc2ccc(F)cc2)s1	LMNA splice mod inconclusive, NPSR antag 10µM
COC(=O)c1sccc1OCc1cccc(OC)c1	none (no result: LMNA splice mod, IMPase inh)
COc1ccccc1C(=O)COC(=O)CNS(=O)(=O)c1ccc(C)cc1	none (no result: IMPase inh)
O=C(O)c1ccccc1-c1c2ccc(=O)cc-2oc2cc(O)ccc12	LMNA splice mod inconclusive, HttQ103 aggreg 0.032µM (no result: NPSR antag, IMPase inh)
C#CCn1c(S(=O)(=O)Cc2ccccc2Cl)nc(-c2ccccc2)c1-c1ccccc1	NPSR antag 10µM
c1ccc2c(c1)CCN(c1ncnc3c1[nH]c1ccccc13)C2	LMNA splice mod inconclusive, NPSR antag inconclusive, HttQ103 aggreg 11µM
COc1ccc(C(=O)CSc2nc(SC)ns2)cc1OC	none
O=C(Cc1ccc(Cl)cc1)Nc1ccc(N2CCN(C(=O)c3ccco3)CC2)c(Cl)c1	LMNA splice mod inconclusive, NPSR antag inconclusive, HttQ103 aggreg 10µM
CCc1nc(SCC(=O)Nc2nc3c(s2)CCCC3)c2ccccc2n1	IMPase inh inconclusive, IMPase Li cell 10µM, HTT cytoprotect 25.1µM (no result: HttQ103 aggreg)
CN1CCN(C(=S)NC(=O)c2ccc(C(C)(C)C)cc2)CC1	none (no result: IMPase inh)
Cc1ccc(N=Nc2c(C)[nH]n(C(N)=S)c2=O)cc1	none (no result: LMNA splice mod, IMPase inh, HTT cytoprotect)
Cc1ccc2nc(-c3ccc(NS(=O)(=O)c4ccc(F)c(F)c4)cc3)sc2c1	LMNA splice mod inconclusive, HttQ103 aggreg 2.82µM (no result: IMPase inh)
Cc1ccc(-n2c(-c3nn(C)cc3Cl)n[nH]c2=S)cc1	none (no result: IMPase inh, HTT cytoprotect)
Cc1cc(C(=O)COC(=O)CNS(=O)(=O)c2ccc3ccccc3c2)c(C)n1-c1ccccc1	LMNA splice mod inconclusive
CCOc1ccccc1CN1CCN(S(=O)(=O)c2ccccc2)CC1	none (no result: LMNA splice mod, NPSR antag, IMPase Li cell, HttQ103 aggreg, HTT cytoprotect)
CC(C)S	none (no result: LMNA splice mod, NPSR antag, IMPase inh, HttQ103 aggreg)
O=C(Nc1ccc(Cl)c(Cl)c1)C1CC1	none (no result: LMNA splice mod, NPSR antag, IMPase inh, IMPase Li cell)
COc1cccc(/C=N/NC(=O)c2cc3c(OC)cccc3[nH]2)c1O	LMNA splice mod inconclusive, HttQ103 aggreg 2.2µM (no result: IMPase inh)
Cc1ccc(-c2nn(CC(=O)Nc3ccc4c(c3)nc3n4CCOC3)c(=O)c3ccccc23)cc1	IMPase Li cell 10µM
CC(=O)C1=C(c2ccc(Br)cc2)C(=O)c2ccccc2C1=O	LMNA splice mod inconclusive, NPSR antag inconclusive, HttQ103 aggreg 5µM
CC(C)(C)C(=O)NC(=S)NNC(=O)c1sc2ccccc2c1Cl	LMNA splice mod inconclusive, HttQ103 aggreg 10µM
CN1CCN(c2nc3ccccc3nc2C(C#N)C(=O)OC2CCCCC2)CC1 (stereo not given)	HttQ103 aggreg 13µM
CCS(=O)(=O)c1ncc(N(Cc2cccc(F)c2)Cc2ccco2)c(C(=O)Nc2ccccc2Cl)n1	none (no result: NPSR antag, IMPase inh, IMPase Li cell, HttQ103 aggreg, HTT cytoprotect)
O=C(Nc1ccc(N2CCN(C(=O)c3ccco3)CC2)c(Cl)c1)c1cccs1	LMNA splice mod inconclusive, HttQ103 aggreg inconclusive
O=C(NCCC1=CCCCC1)c1ccc(=O)oc1	none
COc1cc(/C=N/NC(=Nc2ccc(C)cc2)c2nc3ccccc3s2)ccc1O	NPSR antag 10µM
COC(=O)N[C@@H](CCc1ccccc1)[C@]1(C(=O)OC)CCCC1=O	none (no result: LMNA splice mod, NPSR antag, IMPase inh, HttQ103 aggreg)
